Compound activity: PubChem BioAssay, SRMLSC
In the library only some 6.5% were active in any assay of this set; here they are far more common.
NADH coupling – inhibitors of PK/LDH coupling enzymes, profiling panel, artefact control, biochemical, MLSMR library; coupled PK/LDH NADH assays, four targets; IC50, µM (series often up to 10 µM), inactives show top-dose inhibition; hit rate 0.02% among 65,000;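 active means single-dose screening hits from any of four coupled enzyme assays that gave an IC50 when retested across doses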;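 further: the DPM-DC format reads NADH fluorescence rather than 340 nm absorbance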
Spn MK inh – S. pneumoniae MK inhibitors, primary screen, biochemical, PK/LDH-coupled NADH absorbance. mevalonate kinase [Streptococcus pneumoniae D39]. purified MK, PK/LDH-coupled NADH absorbance 340 nm. inhibition, % at 10 µM. hit rate 0.48% among 65,000. AID 555, 2006;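 active means ranked among the strongest by inhibition in the single 10 µM screen, a fixed top-ranked set picked for dose follow-up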
A340 absorber – compound light absorbance at 340 nm, profiling panel, artefact control, biochemical, MLSMR library, data from PS, PMK, MK assays. fold change at 10 µM. compound absorbance at 340 nm, fold over control. 65,000 tested, under 10 active;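 active means at 10 µM dose, initial 340 nm absorbance at least 2 fold that of control wells; inactive means change under 2 fold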;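 further: initial absorbance extrapolated from kinetic A340 decline of NADH oxidation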
DPM-DC inhibit – S. pneumoniae DPM-DC inhibitors, primary screen, biochemical, PK/LDH-coupled NADH fluorescence | hit rate 0.49% among 65,000 | purified DPM-DC | diphosphomevalonate decarboxylase (Streptococcus pneumoniae D39) | calls only at 10 µM;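 active means the 320 compounds with the highest percent inhibition in the single-dose primary screen, excluding strongly autofluorescent ones, cut at about 32% in these data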;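 further: kinetic rate of NADH fluorescence loss reporting ADP formed by the decarboxylase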
PMK inhibit – S. pneumoniae PMK inhibitors, primary screen, biochemical, mevalonate pathway, pilot trial included. phosphomevalonate kinase (Streptococcus pneumoniae D39). purified PMK, PK/LDH-coupled NADH absorbance 340 nm. inhibition, % at 10 µM. hit rate 0.49% among 65,000. AID 539, 2006;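 active means top-ranked compounds by inhibition in the single 10 µM screen, taking a fixed number of the strongest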;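 further: 0% = full reaction with DMSO carrier and 100% = background rate without enzyme reaction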
Autofluor 339 – intrinsic fluorescence of library compounds, ex339/em460 – biochemical, MLSMR library, data from DPM-DC assay, artefact control, profiling panel. compound autofluorescence, ex339/em460 nm, NADH buffer; stronger effect = higher value; 1 = no-compound wells, NADH background. fluorescence fold increase at 10 µM. hit rate 5.5% among 65,000;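 active means at 10 µM, mean starting fluorescence two-fold or more over control wells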;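 further: signal is the first read of a kinetic run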
* = called active by the depositor; i = inactive; . = not tested or not shown; + = active, no number.

SMILES	NADH coupling	Spn MK inh	A340 absorber	DPM-DC inhibit	PMK inhibit	Autofluor 339
COc1cc2c(OC)cccc2cc1C(=O)O	2%	8	1	.	0	2.9*
CN1C(=O)N(C)C2(c3ccccc3)N(C)C(=O)NC12c1ccccc1 (configuration not stated)	14%	11	1	i	15	1.1
CCOC(=O)c1[nH]c2ccc(OC)cc2c1NC(=O)CN1CCC2(CC1)OCCO2	7%	9	1.1	.	5	3.9*
COCc1nc2ccccc2n1CCOc1ccccc1OC	3%	0	1	i	10	1.1
COc1ccc(CNc2oc(-c3cccc4ccccc34)nc2C#N)cc1	1%	0	1	.	4	3*
CC(C)(C)C1=Nn2c(nnc2C2CCCCC2)SC1	1%	0	1.1	i	2	1
COc1ccc(OC)c(-c2cc(C(=O)Nc3c(C)nn(Cc4ccc(Cl)cc4)c3C)no2)c1	4%	0	1	i	13	1.7
COCCNC(=O)C(c1ccc(C)o1)N(C(=O)c1snc(C(N)=O)c1N)c1ccc(C)c(C)c1 (configuration not stated)	7%	2	1	i	8	1.6
Cc1ccc(S(=O)(=O)N[C@H](C(=O)N2CCC(C(=O)N3CCC[C@H]3C(=O)O)CC2)C(C)C)cc1	7%	8	1	i	12	1
COc1ccc(CCNC(=O)COC(=O)c2cnccn2)cc1	6%	5	0.97	i	14	1
CCCOc1ccc(OC(=O)c2ccc(Br)o2)cc1	2%	5	1.1	i	0	1.1
COCCCNc1nc2ccccc2nc1NS(=O)(=O)c1cccs1	8%	7	1.1	i	16	1.2
Cc1cc(Oc2ccccc2)nc(-c2ccccc2)n1	2%	5	0.99	i	0	0.98
COc1ccc(Br)cc1CNC(=O)C1CCN(S(=O)(=O)N2CCCC2)CC1	12%	5	1	i	30*	1.1
Nc1nc(NC(=O)c2ccco2)nn1-c1ccccc1	2%	6	1	i	0	1.1
Fc1ccc(-n2c(-c3ccco3)nc3nc4ccccc4nc32)cc1	8%	0	1.1	.	16	5.1*
CC1(CCc2ccc3c(c2)OCO3)NC(=O)c2ccccc2N1 (configuration not stated)	5%	5	1	.	4	3.8*
COc1ccc2nc3oc(C(=O)NCc4cccs4)cc3cc2c1	15%	0	1	+	11	3.9*
COCCn1nnnc1CN(Cc1cc2cc(OC)c(OC)cc2[nH]c1=O)C1CCCC1	8%	1	1.2	i	8	2.7*
COc1cccc(OC)c1OCCCc1c(C)n[nH]c1C	5%	0	0.99	i	14	1
c1cncc(C(c2nnnn2C2CCCC2)N2CCCC2)c1 (configuration not stated)	8%	0	1	i	25*	1.1
Cc1cccn2c(=O)c3cc(C(=O)NCc4cccnc4)c(=N)n(C)c3nc12	9%	3	1	i	9	1.9
O=C(NCc1ccco1)c1cnn2c(C(F)(F)F)cc(-c3cccs3)nc12	8%	10	1.1	i	7	2.3*
CCN(CC)c1nc(N)c2c(N)nc3c(c2c1C#N)CC(c1ccccc1)O3 (configuration not stated)	10%	6	1.1	.	14	2.1*
CN(C)C=Nc1ncc2c([nH]c3ccccc32)c1C#N	9%	2	1.2	i	11	2.1*
SMILES	NADH coupling	Spn MK inh	A340 absorber	DPM-DC inhibit	PMK inhibit	Autofluor 339
O=C(O)c1cc(S(=O)(=O)O)ccc1O	1%	1	1	i	3	1.3
CCC(=O)N1CCN(c2nc(-c3ccccc3)c3c(c2C#N)CCCC3)CC1	2%	0	1	.	16	2.1*
COc1cc(NS(C)(=O)=O)c(OC)cc1NC(=O)c1cccc(F)c1	8%	8	0.99	i	15	1.1
S=C(NCC1CCCO1)n1nnc2ccccc21 (configuration not stated)	2%	6	1	i	2	1.1
CCOC(=O)C1CCN(Cc2cn[nH]c2-c2ccccc2)CC1	10%	7	1	.	12	3.8*
CN(Cc1ccccc1)C(=O)CSc1nnc(-c2ccco2)n1-c1ccccc1	1%	0	1	i	2	1.1
O=C(O)c1ccccc1NCc1ccncc1	8%	12	1	i	2	2*
CC(C)OCCCNC(=O)Cn1nc(-c2ccccc2)ccc1=O	4%	7	1	i	5	1.2
COc1cc(C2c3c(n[nH]c3C)C(=O)N2c2ccc(C)cc2)ccc1O (configuration not stated)	9%	10*	0.98	i	0	1
N#CN=C1CCCCCN1CC(N)=O	4%	4	1.1	i	7	1.1
CC(=O)Oc1cc2oc(=O)cc(C)c2cc1OC(C)=O	9%	11	1.1	.	7	2.2*
CCOC(=O)C1CCCCN1C(=O)CCc1c(C)nc2cc(-c3ccccc3)nn2c1C (configuration not stated)	13%	7	1.1	i	13	1.9
Cc1occc1-c1nnc(SCC(=O)NC(C)(C)C)n1C(C)c1ccccc1 (configuration not stated)	5%	5	0.98	i	11	1.1
Cc1cc(=O)oc2cc(OCC(=O)N3CCc4ccccc4C3)ccc12	9%	11	1.1	i	3	2
N#Cc1c(C(F)(F)F)cc(C2CC2)[nH]c1=O	5%	3	1.1	.	7	2.1*
O=C(O)CCC(=O)Nc1ccc(-c2nnc(-c3ccco3)o2)cc1	3%	2	1.1	.	4	2.1*
O=C(Nc1ccccc1C(=O)Nc1ccccc1C(=O)NCc1ccco1)c1ccco1	5%	8	1.1	i	0	2.3*
CCC1(C)Cc2ccccc2-c2nc(NCCO)n(-c3ccccc3)c(=O)c21 (configuration not stated)	7%	12	1.1	.	2	2.3*
CN(C)/C=N/c1c(C#N)cnn1-c1ccccc1	0%	0	1	i	1	1.1
CN(C(=O)NC(=O)C1=C(N2CCOCC2)/C(=C/c2ccccc2)CC1)S(C)(=O)=O	9%	7	1.1	i	3	2.9*
COCCn1c(=N)c(C(=O)NCCc2ccc(OC)cc2)cc2c(=O)n3cccc(C)c3nc21	10%	9	1.1	i	8	2.7*
O=C(Cc1ccccc1)Nc1ccc2oc(-c3ccncc3)nc2c1	5%	8	1.1	.	2	3.9*
Cc1c(CCC(=O)O)c(=O)oc2cc(O)ccc12	0%	0	1.1	.	0	2.1*
CCOC(=O)c1c(C)nc2c(C#N)cnn2c1C	13%	11	1	i	2	2.4*
